# Screens from PubChem BioAssay.
# PL synth Enamine – animal cell phospholipid biosynthesis inhibition, Enamine screen | 0.4% of 20,000 active | calls only at 10 µM | ZR-82 CHO cells, pyrene fatty acid UV survival, CellTiter Blue; peroxisome-deficient CHO-K1 mutant line; plus DGAT-1, DGAT-2 and ACAT inhibitors | AID 1347385;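 active = cell survival signal 2 SD away from solvent-only control wells, confirmed on one or two retests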;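 note: 3 h compound exposure then viability read about one day after UV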
# Calls only; – = inactive; + = active, no number. This is one part of a sample in which hits are shown more often than they occur.
SMILES,PL synth Enamine
Cc1nc(=S)nc(N)[nH]1,–
COc1cc(-c2nnc(CSc3nnc(-c4cc(OC)c(OC)c(OC)c4)o3)o2)cc(OC)c1OC,–
CCNC(=S)N/N=C/C1=CCC2CC1C2(C)C (stereo unspecified),–
c1ccc2sc(COc3ccc4c(c3)OCO4)nc2c1,–
CC1(NC(N)=O)CCS(=O)(=O)C1 (stereo unspecified),–
O=C1CCCN1c1ccc([N+](=O)[O-])c(O)c1,–
Cc1ccc(N=Nc2cc(C(C)(C)C)cc(Br)c2O)cc1,+
O=C(O)CC1Sc2ccccc2NC1=O (stereo unspecified),–
Cc1nc(-n2cnc3cc(C)c(C)cc32)c2c3c(sc2n1)CCCC3,–
Cc1c(C2Sc3ccccc3NC2=O)c2ccccn2c1C1Sc2ccccc2NC1=O (stereo unspecified),+
Cc1nc(N)sc1N=Nc1cc(C(F)(F)F)ccc1Cl,+
O=C1c2ccccc2-c2nc3nc4ccccc4nc3nc21,–
Brc1ccc(Nc2ncnc3nc[nH]c23)cc1,–
CN(C)c1ccc(N=Cc2cc([N+](=O)[O-])ccc2OC(F)F)cc1,–
COc1ccc2c(COC(=O)COc3ccc4c5c(c(=O)oc4c3)CCC5)cc(=O)oc2c1,–
CN1/C(=C\P(=Nc2ccc([N+](=O)[O-])cc2)(c2ccccc2)c2ccccc2)C(C)(C)c2ccccc21,–
Cc1[nH]c2ccccc2c1N=Nc1ccc(SC(F)F)cc1,+
CN=c1scc(-c2cc3ccccc3o2)n1/N=C/c1cccc(C(F)(F)F)c1,–
C(=N\N1CCN(C(c2ccccc2)c2ccccc2)CC1)/c1c(-c2ccccc2)nc2ccccn12,–
S=C(NNc1ccnc2cc(Cl)ccc12)Nc1ccccc1Cl,+
COc1ccc(NS(=O)(=O)c2cc(NC(=S)NC3CC4CCC3C4)ccc2N2CCCC2)cc1 (stereo unspecified),–
Cn1nc(N2CCOCC2)c(=O)n(C)c1=O,–
CN(C)S(=O)(=O)c1ccc(N=Nc2sc(N)nc2-c2cc(F)ccc2F)cc1,–
O=C(CCCN1C(=O)NC2(CCCC2)C1=O)N1CCN(S(=O)(=O)c2ccc(Cl)s2)CC1,–
FC(F)Oc1ccccc1N=Cc1c2ccccc2cc2ccccc12,–
SMILES,PL synth Enamine
O=C(CSc1nnc(-c2ccc3c(c2)OCO3)o1)CSc1nnc(-c2ccc3c(c2)OCO3)o1,–
Cc1nc(N)sc1N=Nc1c(Cl)cc(Cl)cc1Cl,–
Oc1[nH]c2ccc(Br)cc2c1N=Nc1ccc(Cl)c(Cl)c1,–
O=C(N/N=C1\CCSc2ccc(F)cc21)C1COc2ccccc2O1 (stereo unspecified),–
Cc1[nH]c2ccccc2c1C(c1c(C)[nH]c2ccccc12)C(C)C,–
CN(C)c1ccc(/C=C/c2cccc[n+]2C)cc1,–
Cc1ccc(-c2nnc(N/N=C/c3c(-c4ccccc4)nc4ccccn34)c3ccccc23)cc1C,+
C=CCNC(=S)Nc1ccc(F)c(Cl)c1,–
COCCNC(=S)N/N=C/C1CC=CCC1 (stereo unspecified),–
CC(C)Cn1c(N)c(C(=O)COC(=O)C2CC=CCC2)c(=O)n(C)c1=O (stereo unspecified),–
CCCCCN(C(=O)CCC(=O)O)c1c(N)n(CCCC)c(=O)[nH]c1=O,–
C(=N\N=C\c1ccccn1)/C1=C(N2CCOCC2)C(=C/c2ccccc2)/CC1,–
Cc1cc(C)nc(NNc2ncnc(N)c2[N+](=O)[O-])n1,–
Clc1ccccc1CSc1nnc2c(n1)-c1cccc3cccc-2c13,–
OC(CN(C1CCCCC1)C1CCCCC1)Cn1c2ccc(Br)cc2c2cc(Br)ccc21 (stereo unspecified),–
Cc1ccc(-c2nnc(-n3nnc4cc(C)c(C)cc43)c3ccccc23)cc1C,–
Nc1c(C(=O)CSc2nnc(C3CCS(=O)(=O)C3)o2)c(=O)[nH]c(=O)n1C1CC1 (stereo unspecified),–
S=C(NNc1ccnc2cc(Cl)ccc12)Nc1ccc(Cl)cc1,–
Fc1ccc(NC(=S)Nc2ccc(Cl)c(Cl)c2)cc1Cl,–
CN1/C(=C\C=C\C2=[N+](C)c3ccccc3C2(C)C)C(C)(C)c2ccc([N+](=O)[O-])cc21,–
O=[N+]([O-])c1ccc2[nH]c(O)c(N=Nc3ccc(Cl)c(Cl)c3)c2c1,–
O=C(c1ccccc1)C(Sc1nnc(-c2ccc3c(c2)OCO3)o1)c1ccccc1 (stereo unspecified),+
O=C(Nc1nc(-c2ccc(Br)s2)cs1)c1ccc(Br)s1,–
c1ccc(N=Nc2ccc(-n3nncc3C34CC5CC(CC(C5)C3)C4)cc2)cc1,–
O=C(Nc1nc2c(s1)CCCC2)C1CCC(C(=O)Nc2nc3c(s2)CCCC3)CC1 (stereo unspecified),–
SMILES,PL synth Enamine
CN(C)c1ccc(N=Nc2ccc([N+](=O)[O-])cc2C(F)(F)F)cc1,+
CCC(=C\c1sc2ccc(C)cc2[n+]1CCCS(=O)(=O)[O-])/C=C1/Sc2ccc(C)cc2N1CCO,–
CCOP(=O)(OCC)C1(C)N(C)c2ccc(N=Nc3ccc([N+](=O)[O-])cc3)cc2C1(C)C (stereo unspecified),+
C=CCOC(=O)CC1Sc2ccccc2NC1=O (stereo unspecified),–
Cc1cc(Sc2ncnc(N)c2[N+](=O)[O-])ncn1,+
O=[N+]([O-])c1ccc(N/N=C/c2ccc(-n3nncc3C34CC5CC(CC(C5)C3)C4)cc2)cc1,+
CCN(CC)c1ccc(N=Nc2c(Br)cc([N+](=O)[O-])cc2Br)cc1,–
C=CCN=c1scc(-c2cc3ccccc3o2)n1/N=C/c1ccccc1Br,–
Oc1c(Br)cc(Br)cc1/C=N/N=C(c1ccccc1)c1ccccc1,–
CC1(C)C2CC=C(/C=N/NC(=S)Nc3cccnc3)C1C2 (stereo unspecified),–
CC1(C)CC(=O)C=C(NNc2c(Cl)cc(Cl)cc2Cl)C1,–
Fc1ccc(NC(=S)NNc2ccnc3cc(Cl)ccc23)cc1,–
CC(C)CSc1nnc(-c2c[nH]c3ccccc23)o1,–
c1cc2c3c(cccc3c1)-c1nc3c(nc1-2)CCCC3,–
Fc1cc(Cl)ccc1NC(=S)Nc1ccc(Cl)c(Cl)c1,+
CC1(C)C2CC=C(/C=N/NC(N)=S)C1C2 (stereo unspecified),–
Cc1nc(N)sc1N=Nc1ccc(F)cc1,+
c1csc(-c2noc(CSc3nnc(-c4cccs4)n3C3CC3)n2)c1,–
CC1(C)C2CC=C(/C=N/NC(=S)NC3CCCCC3)C1C2 (stereo unspecified),+
Fc1cccc(F)c1/C=N/n1c(-c2cc3ccccc3o2)csc1=NCCc1ccccc1,+
C(=N\N1CCN(C(c2ccccc2)c2ccccc2)CC1)/C1=C(N2CCOCC2)C(=C/c2ccccc2)/CC1,–
C=C(C)CNC(=S)N/N=C/C1=CCC2CC1C2(C)C (stereo unspecified),–
c1ccc(N=Nc2c3[nH]c4ccccc4nc-3c3ccccc23)cc1,+
CC/C(=N\n1c(CC)n[nH]c1=S)c1ccc(O)cc1,–
OC(CNC1CCCc2ccccc21)COC1CCCc2ccccc21 (stereo unspecified),–
SMILES,PL synth Enamine
CC[n+]1ccc(/C=C/c2ccc(N(C)C)cc2)cc1,+
NC(=S)N=Nc1c2[nH]c3ccccc3nc-2c2ccccc12,–
CC(C)(C)N/N=C/c1cc(Br)c(O)c(Br)c1,–
O=C(Nc1nc2ccc(Cl)cc2s1)c1ccc([N+](=O)[O-])s1,–
Nc1ccc([N+](=O)[O-])cc1C(F)(F)F,–
CN(C)P(=Nc1ccc([N+](=O)[O-])cc1Br)(N(C)C)C(C)(C)C,–
